Measured values as given in PubChem BioAssay AID463173 (ICCB-Longwood Screening Facility, Harvard Medical School, 2010).
About 4,300 (8.3%) of roughly 52,000 compounds were called active. This is one part of a sample in which actives are shown more often than they occur. Values without a mark were called inactive. No stated cut-off is given here; in the data, active means survival mostly below about 52% (no sharp cut-off); inactive means mostly above about 56%.

What follows are compounds tested on DeltatarO mutant (assay: S. aureus survival, RN4220 and DeltatarO strains – OD600, teichoic acid synthesis inhibitors, primary screen (AID 463173)). Details: S. aureus RN4220 wild type/DeltatarO growth, OD600, 18 h, stronger effect = lower value, screened at 18.75 µg/mL (by protocol).

Row | Compound | survival
1 | CCOC(=O)c1c(-c2ccc(C)cc2)csc1NC(=O)c1cc(-c2ccc(OC)cc2)on1 | 49%
2 | Cc1ccc2onc(CNC(=O)Nc3ccccc3C#N)c2c1 | 76%
3 | COc1ccc(-c2noc(CCC(=O)N(C)c3ccccc3C)n2)cc1 | 80%
4 | Cc1ccccc1C(=O)NCC(c1cccnc1)N1CCc2ccccc21 (stereo unspecified) | 44% (active)
5 | COc1ccc(NC(=O)Cn2c(=O)n(Cc3nc(C)no3)c(=O)c3cc4c(cc32)OCO4)cc1 | 99%
6 | CS(=O)(=O)CCC(C(=O)Nc1cccc(C(F)(F)F)c1)N1Cc2ccccc2C1=O (stereo unspecified) | 17% (active)
7 | COc1ccc(-c2cn3c(n2)sc2cc(C(=O)NCCc4ccc(OC)cc4OC)ccc23)cc1 | 65%
8 | O=C1C(c2ccc(F)cc2)N(Cc2ccccc2Cl)C(=O)CN1C1CCCCC1 (stereo unspecified) | 81%
9 | Cc1ccc(-n2ncc3c(NCc4ccccc4)ncnc32)cc1C | 70%
10 | Cc1ccc(-c2cc(C(=O)N3CCN(S(=O)(=O)c4ccc(Br)s4)CC3)[nH]n2)cc1C | 83%
11 | COc1ccc(C2C=C(c3ccccc3)Nc3nc(NS(=O)(=O)c4ccccc4)nn32)cc1 (stereo unspecified) | 25% (active)
12 | O=C(Cn1c(-c2cccs2)cc2cc(F)ccc21)NCCc1ccc(Cl)cc1 | 91%
13 | Cc1ccc2c(c1)CC(C)N2S(=O)(=O)c1nnc(NC(=O)c2ccccc2F)s1 (stereo unspecified) | 9% (active)
14 | COc1ccc(C(=O)Nc2ccc3nc4c(c(Nc5ccc(OC)c(OC)c5)c3c2)CCCC4)c(OC)c1 | 87%
15 | NC(=O)CSc1ncnc2c1cnn2-c1ccccc1 | 82%
16 | CCOc1ccccc1NC(=O)CSc1nc(-c2cccs2)cc(C(F)(F)F)n1 | 69%
17 | Cc1cccc(NC(=O)CSc2nc3n[nH]c(C)c3c(=N)n2-c2cccc(Cl)c2)c1 | 55%
18 | N#CCCCn1c(=O)oc2ccccc21 | 100%
19 | CCc1ccc(CN(Cc2ccco2)C(=O)c2ccccc2Cl)cc1 | 46% (active)
20 | COc1ccc(Nc2ncnc3c2cnn3-c2ccc(C)cc2)cc1Cl | 128%
21 | O=C(Nc1ccc(OC(F)(F)F)cc1)C(Cc1ccccc1)NS(=O)(=O)c1cccc2nsnc12 (stereo unspecified) | 49% (active)
22 | Cc1ccc(NC(=O)CSc2nc(-c3ccc(F)cc3)cc(C(F)(F)F)c2C#N)cc1 | 63%
23 | CCc1cc(C(=O)Nc2cnn(Cc3ccc(F)cc3)c2)no1 | 50%

Row | Compound | survival
24 | CCOC(=O)c1ccccc1NC(=O)CCc1nc(-c2ccc(C)cc2)no1 | 58%
25 | CCOc1cc(C(=O)NCC(c2ccc(N(C)C)cc2)N2CCOCC2)cc(OCC)c1OCC (stereo unspecified) | 101%
26 | O=C(NCCOCCn1c(=O)oc2ccccc21)Nc1cccc(Cl)c1 | 75%
27 | COc1ccc(NC(=O)CCCN2C(=O)COc3ccc(C)cc32)cc1OC | 119%
28 | O=C(Nc1ccc(-c2nc3cc(NC(=O)c4ccccc4Cl)ccc3o2)cc1)c1ccccc1Cl | 83%
29 | COc1cc(-c2noc(CSc3nc(-c4ccc(F)cc4)cc(=O)[nH]3)n2)cc(OC)c1OC | 69%
30 | Cc1oc2cc3oc(=O)c(CCC(=O)NCCc4ccccc4F)c(C)c3cc2c1C | 94%
31 | CC1=C(C(=O)Nc2ccc(C)cc2C)C(c2ccccc2)n2ncc(C(=O)Nc3ccccc3)c2N1 (stereo unspecified) | 58%
32 | Cc1ccc(C)c(NC(=O)Cn2cnc3c(oc4ccccc43)c2=O)c1 | 82%
33 | CN1CCN(C(=O)C23CC4CC(CC(C4)C2)C3)CC1 | 111%
34 | CCc1ccc(Nc2cc(C)nc3nc(Cc4ccc(Cl)cc4)nn23)cc1 | 101%
35 | COc1ccc(C2c3cc(OC)c(OC)cc3CC(=O)N2c2ccc(C)c(F)c2)cc1 (stereo unspecified) | 79%
36 | Cc1cccc(N2CCN(C(=O)CCS(=O)(=O)c3ccc4c(c3)CC(=O)N4C)CC2C)c1 (stereo unspecified) | -2% (active)
37 | CCOc1ccc2oc(=O)cc(CN3CCN(c4ccccc4)CC3)c2c1 | 83%
38 | Cc1ccc2nc(Cl)c3cc(C(=O)N4CCCCC4C)sc3c2c1 (stereo unspecified) | 23% (active)
39 | CCc1ccc(NC(=O)CSc2ccc(-c3cccs3)nn2)cc1 | 72%
40 | CCC(=O)N1CCc2cc(Br)cc(S(=O)(=O)N3CCC(C(=O)Nc4ccccc4F)CC3)c21 | 43% (active)
41 | CCC(C(=O)N1CCN(c2cc(C)ccc2C)CC1)n1nc(C)n2c(cc3occc32)c1=O (stereo unspecified) | 43% (active)
42 | CCC1CN(C(=O)NCc2ccc(F)cc2)c2cc(C)ccc2O1 (stereo unspecified) | 52%
43 | CC(C)c1ccc(NC(=O)C2CCN(S(=O)(=O)c3ccc(Br)s3)CC2)cc1 | 73%
44 | CN(C)c1ccc(CNC(=O)CN2C(=O)CSc3ccc(S(=O)(=O)N4CCCC4)cc32)cc1 | 80%
45 | Cc1cc(Oc2nc3ccccn3c(=O)c2/C=C(\C#N)c2nc3ccccc3s2)ccc1Cl | 63%
46 | COc1ccc(NC(=O)c2oc3ccc(S(=O)(=O)N4CCCCC4)cc3c2C)cc1 | 87%

Row | Compound | survival
47 | O=S(=O)(Nc1nc2n(n1)C(c1ccccc1)C=C(c1ccc(Cl)cc1)N2)c1ccccc1 (stereo unspecified) | 47% (active)
48 | CCN(CC)S(=O)(=O)c1cccc(C(=O)NCc2ccccc2)c1 | 49%
49 | O=c1ccc2cc(S(=O)(=O)Nc3ccc(OC(F)(F)F)cc3)ccc2[nH]1 | 91%
50 | CCC(C(=O)Nc1cc(OC)ccc1OC)n1c(C)c2cnn(-c3ccccc3)c(=O)c2c1C (stereo unspecified) | 107%
51 | COc1ccc(Cl)cc1NC(=O)CCn1c(=O)c2cccn2c2ccccc21 | 42% (active)
52 | Cn1c(=O)n(C)c2cc(/C=N/NC(N)=S)ccc21 | 98%
53 | Cc1ccc(C)c(OCCn2c(-c3ccc(Cl)cc3)nc3ccccc3c2=O)c1C | 73%
54 | O=c1[nH]nc(-c2ccccc2)c2cc3c(=O)[nH]nc(-c4ccccc4)c3cc12 | 100%
55 | CCN(Cc1ccccc1)S(=O)(=O)c1ccc(F)c(C(=O)Nc2ccc(C(C)C)cc2)c1 | 101%
56 | Cc1c(C#N)c2ccccc2n1CC(=O)NC1CCCCCC1 | 72%
57 | CCOC(=O)c1ccc(NC(=O)Nc2cc3c(cc2N2CCCC2)n(C)c(=O)n3C)cc1 | 82%
58 | COc1ccc(C(=O)NCC(c2cccnc2)N2CCN(c3ccccc3F)CC2)cc1OC (stereo unspecified) | 86%
59 | CCC(C(=O)Nc1ccc(F)cc1F)n1nc(-c2ccccc2)c2c(c1=O)CCCC2 (stereo unspecified) | 38% (active)
60 | CC(C)(C)NC(=O)CN1CCC(n2nnc3cc(F)ccc32)CC1 | 93%
61 | COc1ccc(Cl)cc1NC(=O)CSc1nnc(C)n2c1cc1occc12 | 50%
62 | COC(=O)c1oc2ccc(Cl)cc2c1C | 65%
63 | CCCC(=O)Nc1nnc(SCc2cc(=O)n3ccccc3n2)s1 | 87%
64 | CCOC(=O)c1ccc(NC(=O)CC2C(=O)N(c3ccc(F)cc3)C(=O)N2Cc2cccnc2)cc1 (stereo unspecified) | 95%
65 | COc1ccc(-c2cc(C(F)(F)F)n3nc(C(=O)Nc4cccc(Cl)c4C)cc3n2)cc1 | 70%
66 | CC(=O)c1cccc(NC(=O)c2nc3ccccc3nc2N2CCCCC2)c1 | 71%
67 | CC(C)c1ccc(C(=O)Nc2ccc(-c3nc4ccccc4s3)c(Cl)c2)cc1 | 216%
68 | CCc1ccc(C2C(C(=O)Nc3ccccc3OC)=C(C)Nc3c(C(=O)Nc4ccc(C)cc4)cnn32)cc1 (stereo unspecified) | 68%
69 | CC1(C)OC(=O)C(=C2CCCCCN2)C(=O)O1 | 99%

Row | Compound | survival
70 | CCOc1cc(C(=O)N2CCC(c3ccncc3)CC2)cc(OCC)c1OCC | 17% (active)
71 | COCCn1ccc2c(OCC(=O)NCc3ccc(F)cc3)cccc2c1=O | 92%
72 | Cc1ccc(Cl)cc1-n1nnc(-c2nsc(NC(=O)c3ccccc3Cl)n2)c1C | 6% (active)
73 | Cc1ccc(S(=O)(=O)c2nc(-c3cccs3)oc2N2CCC(C)CC2)cc1 | 8% (active)
74 | Cn1c(CCNC(=O)c2ccco2)nc2cc(NC(=O)COc3ccc(Cl)cc3)ccc21 | 58%
75 | Cc1cc2ncn(CCC(=O)NC(C)(C)C)c2cc1C | 95%
76 | N#C/C(=C\c1cn(CC(=O)N2CCCC2)c2ccccc12)C(=O)NCc1ccc2c(c1)OCO2 | 66%
77 | N#Cc1nc(/C=C/c2ccc(F)cc2)oc1N1CCCCC1 | 93%
78 | CN(C(=O)CSc1nc2ccc(NC(=O)c3ccccc3F)cc2s1)c1ccccc1 | 103%
79 | CCOc1ccc(CNCc2c(C(=O)O)c(C)n(Cc3c(F)cccc3Cl)c2C)cc1OC | 56%
80 | CS(=O)(=O)N(Cc1ccccc1)c1ccc(C(=O)Nc2cccc(Cl)c2)cc1 | 36% (active)
81 | Cc1ccc(CN2C(=O)C(O)(CC(=O)c3ccc(C)cc3)c3ccccc32)cc1 (stereo unspecified) | 65%
82 | COc1cc(NC(=O)CCn2c(=O)oc3ccccc32)cc(OC)c1OC | 62%
83 | COc1ccc(NC(=O)c2c(NC(=O)C(F)(F)F)sc3c2CCCCC3)cc1 | 2% (active)
84 | CCOC(=O)Cc1ccc(NC(=O)N2CCC(CN3CCCCCC3)CC2)cc1 | 80%
85 | Cc1cc(=O)c2cc(Br)ccc2[nH]1 | 71%
86 | Cc1ccccc1Nc1c(-c2ccc(O)cc2)nc2c(C)cccn12 | 72%
87 | CCc1cccc(NC(=O)c2c(C)oc3nc(C)nc(N4CCCC4)c23)c1 | 103%
88 | CSc1nc2c(sc3ccccc32)c(=O)n1Cc1ccc(C)cc1 | 96%
89 | CCOc1ccccc1Oc1ncnc2c1oc1ccccc12 | 83%
90 | CCc1ccc(S(=O)(=O)Nc2ccc3c(c2)sc(=O)n3C)cc1 | 91%
91 | Cn1c(=O)oc2cc(S(=O)(=O)N3CCC(C(=O)N4CCN(c5ccccc5F)CC4)CC3)ccc21 | 80%
